DUSP3 inh: DUSP3 (human) phosphatase inhibition; recombinant VHR phosphatase, pNPP absorbance; P51452; hit rate 0.52% among 290,000; inhibition, % at 13.3 µM; in the data active means inhibition above about 50%
TcdB GH inh: blocks C. difficile toxin B glycohydrolase activity. inhibition, % at 9.99 µM. TcdB glycohydrolase enzymatic assay, plate reader. P18177. hit rate 0.24% among 350,000; in the data active means inhibition above about 10%
PrPC TRFRET: reduces human prion protein on the cell surface; P04156; cell surface PrPC, TR-FRET read-out; inhibition, % at 13.8 µM; hit rate 0.43% among 370,000; in the data active means inhibition above about 24%; further: 0% = median of the test wells and 100% = reference compound wells
PrPC confirm: cell surface PrPC inhibition, TR-FRET confirmation; shares compounds with PrPC TRFRET; hit rate 65% among 1,500; cell surface PrPC level; AID 743200; inhibition, % at 13.8 µM; in the data active means inhibition above about 25%
LD9 tox: kills or reduces viability of LD9 cells in PrPc counter-screen; shares compounds with PrPC TRFRET; LD9 cells cytotoxicity, luminescence viability; inhibition, % at 13.8 µM; hit rate 29% among 1,500; AID 743201; in the data active means inhibition above about 9.5%
Numbers without * were called inactive; / = no result given. A selection: hits, their analogues and other compounds. The true share with any hit is near 0.82%.

SMILES | DUSP3 inh | TcdB GH inh | PrPC TRFRET | PrPC confirm | LD9 tox
Cc1ccc(NNC(=O)c2c(C)noc2C)cc1Cl | 5.9 | -1.2 | 14.8 | / | /
CCc1c(C)nc(N)nc1N1N=C1SCC(N)=O | 16.6 | / | 26.0* | 25.5* | -3.0
C[C@@H]1CN([C@@H](C)CO)S(=O)(=O)c2ccc(/C=C/c3ccccc3)cc2O[C@H]1CN(C)C(=O)c1ccncc1 | / | 3.4 | / | / | /
O=C(C[C@H]1C=C[C@@H](NC(=O)CN2CCOCC2)[C@H](CO)O1)NC1CCCCC1 | / | 0.0 | / | / | /
CC(=O)N1CCN(c2ccc(S(=O)(=O)N3CCCCC3)cc2[N+](=O)[O-])CC1 | / | 1.2 | -8.5 | / | /
O=C(CSc1ccc2ccccc2c1Br)Nc1cccc(S(=O)(=O)NC2=NCCCCC2)c1 | 12.4 | -1.2 | 39.3* | 47.6* | -0.1
Nc1nc(COc2ccc3ccccc3c2)cs1 | 7.2 | / | 6.3 | / | /
CC1CN(C(=O)c2cc3cc(Br)ccc3[nH]2)CC(C)O1 (configuration not stated) | 2.1 | 0.3 | 2.7 | / | /
S=c1nc[nH]c2c1[nH]c1ccccc12 | 9.7 | / | 135.3* | 141.8* | -0.7
N#Cc1ccc(NC(=O)Nc2ccc(Cl)cc2)cc1 | 2.6 | / | 26.6* | 32.4* | 16.2*
O=C(CN1C(=O)COc2ccccc21)N1CCOCC1 | -9.0 | 5.5 | -1.9 | / | /
O=C(C[C@@H]1CC[C@H]2[C@@H](COC[C@H](O)CN2Cc2cc(F)cc(F)c2)O1)NC1CCCC1 | / | -0.4 | / | / | /
Cc1cc(N2CCN(C)CC2)nc2ccc(NC(=O)CCC(=O)NCCC3=CCCCC3)cc12 | / | / | 38.4* | -0.7 | 3.3
C[C@@H]1CCCCO[C@@H](CN(C)S(=O)(=O)c2ccc(Cl)cc2)[C@@H](C)CN([C@@H](C)CO)C(=O)c2cc(NC(=O)CCC(F)(F)F)ccc2O1 | / | 0.1 | / | / | /
Cc1nn2c(N3CCN(C)CC3)cc(C(C)(C)C)nc2c1-c1ccccc1 | 20.1 | 2.3 | -6.9 | / | /
O=C(C[C@@H]1CC[C@H](NC(=O)c2ccc(F)cc2)[C@@H](CO)O1)NCCc1ccncc1 | / | -0.3 | / | / | /
COc1ccccc1NC(=O)CN1CCN(CC(=O)Nc2ccc(Cl)c(C(F)(F)F)c2)CC1 | 34.3 | / | -1.9 | / | /
CC(=O)c1cccc(NC(=S)N2CCN(CCN3C(=O)c4cccc5cccc(c45)C3=O)CC2)c1 | 18.4 | 0.7 | -9.8 | / | /
O=C(O)CSc1ncnc2sc3c(c12)CCCC3 | 16.5 | -0.5 | 29.6* | 53.3* | -9.6
Brc1c(CSc2nc3ccccc3o2)nc2ncccn12 | 29.9 | / | 49.0* | 47.4* | -6.3
O=C(CSc1nnc(-c2ccccc2)n1-c1ccccc1)Nc1cccc2ccccc12 | / | / | 6.7 | / | /
CCn1c(C)cs/c1=N\S(=O)(=O)c1ccccc1 | / | -0.4 | -3.0 | / | /
COc1ccc(NC(=O)c2c(N)no[n+]2[O-])cc1 | 22.6 | 0.4 | 26.1* | 25.1* | -6.9
CC(C)C1CC(CCNCc2ccc(N(C)C)cc2)(c2ccccc2)CCO1 (configuration not stated) | 40.4 | -1.7 | -0.5 | / | /
CCc1ccc(C(=O)NNC(=O)C2CC(=O)N(Cc3ccccc3)C2)cc1 (configuration not stated) | / | 0.4 | 6.8 | / | /
SMILES | DUSP3 inh | TcdB GH inh | PrPC TRFRET | PrPC confirm | LD9 tox
Cc1ccc(-c2ccc3c(c2)O[C@@H](CN(C)Cc2ccncc2)[C@@H](C)CN([C@@H](C)CO)S3(=O)=O)cc1 | / | -0.2 | / | / | /
O=C(CSc1ccc2ccccc2n1)N/N=C/c1ccccc1O | 1.6 | 0.7 | 0.5 | / | /
C[C@@H]1CN([C@H](C)CO)C(=O)c2cc(NC(=O)NC3CCCCC3)ccc2O[C@@H](C)CCCCO[C@H]1CN(C)Cc1ccccc1 | / | 0.7 | / | / | /
CO[C@H]1CN(C)C(=O)c2cc(NC(=O)Nc3cccc(F)c3)ccc2OC[C@H](C)N(C)C[C@H]1C | / | -0.9 | / | / | /
C[C@H]1CN([C@@H](C)CO)C(=O)c2cccc(NS(=O)(=O)c3cccs3)c2O[C@@H]1CN(C)CC1CCCCC1 | / | 0.5 | / | / | /
S=c1nc(-c2ccccc2)n(CCCn2ccnc2)c2c1CCCC2 | 15.1 | -1.6 | 46.8* | 45.7* | -1.8
O=C(CCN1CCCCC1)N[C@@H]1CC[C@@H](CCNS(=O)(=O)c2ccc(Cl)cc2)O[C@@H]1CO | / | -0.2 | / | / | /
Cc1ccccc1S(=O)(=O)N1CC[C@H]2[C@H](CO)Nc3ccc(-c4ccccc4F)cc3[C@H]21 | / | -1.4 | / | / | /
COc1ccc(NC(=O)N(C)C[C@H]2Oc3ncc(C#CC(C)C)cc3C(=O)N([C@@H](C)CO)C[C@H]2C)cc1 | / | 0.8 | / | / | /
CN(C(=O)COC(=O)c1ccccc1Nc1ccccc1)c1c(N)n(Cc2ccccc2)c(=O)[nH]c1=O | / | 3.1 | 29.5* | 37.9* | -8.4
COc1ccc(S(=O)(=O)N2CCOC23CCN(C(=O)c2ccc(Cl)cc2Cl)CC3)cc1 | -19.8 | -0.2 | 53.4* | 46.5* | 2.4
O=C(CCN1CCCO1)NC1CCCc2c1cnn2-c1ccccc1F (configuration not stated) | -3.0 | -0.4 | 10.2 | / | /
